What follows are sequences tested against T1, MutS (Salmonella typhimurium, UniProt P0A1Y0 P0A1Y0:1-855) (assay: pulldown; homoduplex control precipitated 53 fold less; 5 mM MgCl2, on ice, competitor DNA). Settings: tags: none (overproduced from pGW1825); chain copies: 2; label: 32P on DG6R; fully matched homoduplex; second strand (DG5) copied as printed, pairs with DG6R only if read 3'-5' relative to it; dsDNA, one strand shown.
T1 sequence: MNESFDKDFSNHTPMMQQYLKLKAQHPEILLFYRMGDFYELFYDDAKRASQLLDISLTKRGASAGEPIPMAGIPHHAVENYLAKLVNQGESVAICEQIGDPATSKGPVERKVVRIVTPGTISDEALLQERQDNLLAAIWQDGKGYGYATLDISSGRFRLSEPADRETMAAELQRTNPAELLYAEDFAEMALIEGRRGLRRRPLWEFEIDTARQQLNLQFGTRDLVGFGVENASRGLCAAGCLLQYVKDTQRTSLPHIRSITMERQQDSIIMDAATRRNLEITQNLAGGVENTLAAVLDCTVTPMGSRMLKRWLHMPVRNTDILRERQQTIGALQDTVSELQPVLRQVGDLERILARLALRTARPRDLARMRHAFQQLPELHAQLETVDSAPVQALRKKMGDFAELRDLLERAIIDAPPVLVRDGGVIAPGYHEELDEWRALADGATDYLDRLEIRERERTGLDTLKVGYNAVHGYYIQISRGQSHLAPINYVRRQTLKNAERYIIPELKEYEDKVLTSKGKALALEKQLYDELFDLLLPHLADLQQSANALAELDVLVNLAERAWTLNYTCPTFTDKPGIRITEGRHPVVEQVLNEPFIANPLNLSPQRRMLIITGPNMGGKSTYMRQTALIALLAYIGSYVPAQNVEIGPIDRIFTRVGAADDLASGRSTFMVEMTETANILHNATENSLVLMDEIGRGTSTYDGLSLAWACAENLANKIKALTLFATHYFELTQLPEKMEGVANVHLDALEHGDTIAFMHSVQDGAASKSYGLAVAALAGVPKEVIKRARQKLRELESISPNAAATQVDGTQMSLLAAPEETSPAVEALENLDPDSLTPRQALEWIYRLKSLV
Method: Affinity fractionation of heteroduplex nucleic acid was performed as follows. Two binding reactions were incubated on ice for 30 minutes, one containing heteroduplex nucleic acid and a control containing homoduplex DNA. The heteroduplex reaction contained 14.5 pMol of MutS, 200 fmol of DG-4/6 Het, and 2 ug of competitor nucleic acid in a total volume of 20 ul. The control reaction contained 14.5 pmol of MutS, 200 fmol of DG-5/6 Hom, and 2 ug of competitor nucleic acid in a total volume of 20 ul. After 30 minutes on ice, 5 ul of anti-MutS antibody was added to each binding reaction, and the result was incubated on ice for 60 minutes. 10 ul of Staphylococcus aureus cells that had been washed twice in assay buffer were added to both binding reactions (see McKay, 1981, supra) and the result was incubated on ice for an additional 30 minutes. Both reactions were then spun in a microfuge for 3 minutes at 4° C. and the pellet was washed 8 times in assay buffer.

Row | Sequence | binding signal
1 | GATCCGTCGACCTGCA | 1 fold (reference)
